# Compound activity as filed in PubChem BioAssay.
# Rows were chosen to be rich in hits. Some 6.1% of all compounds tested hit in one or more screens of this group.
# HepG2 tox = qHTS for Inhibitors of TGF-b: Cytotox Counterscreen; HepG2 CAGA-GFP viability, ATP luminescence, 18 h; Potency, µM (titrated, usually from 46.1 µM), for inactives: at the top dose activity change, negative = cytotoxicity, most hits filed as cytotoxic; 410,000 compounds, 0.76% hits; AID 588856, 2011
#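 CellTiter-Glo luminescence gave cytotoxicity after 18 hours at 37 degrees C. The cells were HepG2 CAGA-GFP in 1% FBS DMEM, stimulated with 500 pg/mL TGF-beta after compound addition. %Activity was normalised to no-cell wells (complete cell-killing) and DMSO (no toxicity), and curves were fitted and classified.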
# S2 tox = Viability Counterscreen for Primary qHTS for Inhibitors of ATXN expression. S2 cells (HEK-293 line with an ATXN2-luciferase reporter) viability, CellTiter-Fluor protease fluorescence, 24 h. Potency, µM (doses to about 56.7 µM), hits mostly cytotoxic. 400,000 compounds, 0.49% hits. AID 651635, 2014; further: nearly all actives have a fitted effect of over 40% in size
# RORgamma inh = qHTS for inhibitors of ROR gamma transcriptional activity; Nuclear receptor ROR-gamma (Mus musculus), P51450; Drosophila S2 Gal4-RORgamma UAS-luciferase reporter, 20 h; Potency, µM (highest dose often 53.6 µM), inactives show at the highest dose activity change, negative = inhibition, hits mostly inhibitors; 310,000 compounds, 5.4% hits; AID 2551, 2010; further: on the % scale 0 is the no-effect control and ±100 the full control effect; nearly all actives have a fitted effect of over 60% in size
# Target sequence (P51450 whole entry, looked up, the tested form may be a part): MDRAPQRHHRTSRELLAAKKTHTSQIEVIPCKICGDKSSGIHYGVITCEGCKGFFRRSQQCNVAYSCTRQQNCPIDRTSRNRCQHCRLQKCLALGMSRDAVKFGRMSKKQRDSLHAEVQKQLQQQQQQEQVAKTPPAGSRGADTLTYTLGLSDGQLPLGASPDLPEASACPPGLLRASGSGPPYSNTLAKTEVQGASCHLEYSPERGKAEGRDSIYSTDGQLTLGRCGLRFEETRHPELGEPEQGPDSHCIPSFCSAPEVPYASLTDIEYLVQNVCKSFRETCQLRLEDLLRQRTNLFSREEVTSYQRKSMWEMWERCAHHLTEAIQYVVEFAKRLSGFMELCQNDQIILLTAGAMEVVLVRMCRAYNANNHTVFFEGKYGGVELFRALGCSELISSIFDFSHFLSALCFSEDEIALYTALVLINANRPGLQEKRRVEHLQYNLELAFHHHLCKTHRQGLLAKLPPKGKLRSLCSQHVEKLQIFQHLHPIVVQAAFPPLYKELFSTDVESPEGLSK
#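 Luminescence from a UAS-regulated Photinus luciferase reporter in stably transfected Drosophila Schneider cells is measured; decreased signal marks ROR gamma inhibition. Fusion expression is induced by 700 uM copper sulfate for 20 hr.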
# Gal4-VP16 FLuc = VP16 counterscreen qHTS for inhibitors of ROR gamma transcriptional activity | AID 2546, 2010 | Drosophila S2 Gal4-VP16 UAS-luciferase, luminescence, 20 h | 310,000 compounds, 3.5% hits | Potency, µM (series often up to 53.6 µM), for inactives: at the highest dose activity, negative = inhibition, most hits filed as inhibitors;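 further: Gal4-VP16 expression switched on by copper sulfate through the metallothionein promoter; on the % scale 0 is the no-effect control and ±100 the full control effect; nearly all actives have a fitted effect of over 50% in size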
# TGFb SMAD3 inh = qHTS for Inhibitors of TGF-b | Potency, µM (highest dose often 46.1 µM), inactives show top-dose activity, negative = inhibition, hits mostly inhibitors | HepG2 CAGA-GFP TGF-b/SMAD3 reporter, GFP fluorescence, 18 h; TGF-beta stimulated, 500 pg/mL final | 410,000 compounds, 1.2% hits | AID 588855, 2011; further: on the % scale 0 is the no-effect control and ±100 the full control effect; nearly all actives have a fitted effect of over 65% in size
#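 TGF-beta reporter screen: HEPG2 CAGA-GFP, 1% FBS, 500 pg/mL TGF-beta final, 18 h; per-cell GFP summed per well; curves fitted and categorized by class.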
# ATXN2 expr inh = Primary qHTS for Inhibitors of ATXN expression; HEK-293 ATXN2-luciferase reporter, luminescence, 24 h; Potency, µM (titrated, usually from 57 µM), inactives show at the top dose activity change, negative = inhibition, usual class: inhibitors; 360,000 compounds, 0.72% hits; AID 1745845, 2022; further: on the % scale 0 is the no-effect control and ±100 the full control effect; nearly all actives have a fitted effect of over 55% in size
#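 qHTS (up to 57 uM final) was run with 24 h compound exposure of reporter cells at 37 °C. Each well was multiplexed: SteadyGlo luminescence measured ATXN2-luciferase expression after a fluorogenic Gly-Phe-AFC viability readout (25 uM final).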
# An asterisk follows results filed as active; i = inactive; ? = inconclusive; . = no result given; [ ] = another dose, or the depositor's remark. The call rests on the fitted dose curve; in most records, active means well fitted curve in the direction sought with a large enough effect; inconclusive means small, poorly fitted or top-dose-only effect, or another doubt; inactive means no such curve, though single readings can be large; an effect the other way counts as inactive or inconclusive. Potency means the concentration at half of the fitted maximal effect.
SMILES,HepG2 tox,S2 tox,RORgamma inh,Gal4-VP16 FLuc,TGFb SMAD3 inh,ATXN2 expr inh
COc1ccccc1CNC(=O)C1CCCN(c2nnc(C)c3c(C)n(-c4ccccc4)nc23)C1 (centres undefined),-52.8%,?,.,.,?,-10.4%
Cc1cc(=O)n(CC(=O)N2CCN(c3ccc(F)cc3)CC2)c2c1c(C)nn2C,-31.8%,?,.,.,7.08µM*,?
Cc1cc(/C=N/n2cnnc2)c(C)n1-c1ccc(OCc2ccc(Cl)cc2Cl)cc1,-73.7%,i,0.0%,11.2µM*,8.91µM*,15.8µM*
Cc1ccc(C(=O)c2cn(CC(=O)NCc3ccccc3Cl)c3nc(C)ccc3c2=O)cc1,-0.1%,.,.,.,-1.4%,.
CCOC(=O)c1c(C)cc(C)n2c1nc1ccccc12,6.8%,i,5.62µM*,5.5%,-0.2%,-5.5%
CCCNC(=S)NC1CCCC1,-13.0%,i,11.2µM*,?,0.5%,3.2%
CCOc1ccc(CCN2C(=O)C(=O)N([C@@H](CC(C)C)CN3CCC[C@@H]3CN3C(=O)C(=O)NC[C@@H]3Cc3ccccc3)C[C@@H]2CC(C)C)cc1,-36.7%,.,.,.,10µM*,?
O=C(NCC1CCCCC1)c1cc2ccccc2cc1O,-15.4%,i,37.8%,?,?,-17.9%
Cc1cc2ccccc2n1CCNC(=O)c1cccs1,-39.3%,i,12.6µM*,14.1µM*,-5.2%,4.0%
CCN(C(=O)c1coc(=O)c2ccccc12)c1ccccc1C,13.7%,i,.,.,-4.1%,-8.6%
CC(C)c1nc(SCC(=O)c2ccc(F)cc2)c2ccccc2n1,1.0%,?,5.62µM*,?,?,-9.7%
COc1ccc(/C=C/C(=O)Nc2ccc3nc4c(c(Nc5ccc(OC)c(OC)c5)c3c2)CCCC4)cc1,5.01µM*,.,.,.,4.47µM*,.
Cc1cccc(C(=O)Nc2cccc(OCc3cc(=O)n4c(C)csc4n3)c2)c1,-9.7%,i,.,.,-14.6%,-4.9%
CCCCN(CC)Cc1ccc(CNC(=S)Nc2ccc(C)cc2Cl)o1,-31.7%,i,15.8µM*,-27.5%,-23.1%,?
COc1ccc(N2C(=S)N=C(Nc3cccc(C)c3)C23CCCCC3)cc1,-15.2%,i,2.24µM*,6.31µM*,1.9%,-6.9%
CCOc1ccc(Nc2nc(-c3c(C)nc4ccccn34)cs2)cc1,.,.,.,.,.,-8.6%
Cc1ccc(C)c(-n2cc[nH]c2=S)c1,5.4%,i,11.2µM*,?,2.1%,-9.2%
CCOc1ccc(C2C(C(=O)Nc3ccc(OC)cc3)=C(C)Nc3nc(SCc4ccc(Cl)cc4)nn32)cc1 (centres undefined),5.3%,i,.,.,3.4%,8.5%
CCc1nnc(NC(=O)c2ccc(S(=O)(=O)N(C)Cc3ccccc3)cc2)o1,-32.2%,i,0.126µM*,?,-10.6%,?
CN(CCO)C(=O)c1cn(C2CCN(Cc3ccc4ccccc4c3)CC2)nn1,.,i,.,.,.,.
O=C(CSc1n[nH]c(-c2ccccc2)n1)NCCc1ccccc1,-13.1%,.,.,.,-13.2%,.
Cc1ccc(C2CC2C(=O)NNC(=S)Nc2cccc(C)c2)cc1 (centres undefined),0.5%,i,-16.1%,-1.9%,-16.2%,2.0%
C=CCNC(=S)NC(=O)c1ccc(C)c(Br)c1,-14.3%,i,?,?,-27.0%,14.3%
C[C@H](CCC(=O)O)[C@H]1CC[C@H]2[C@@H]3[C@H](O)C[C@@H]4C[C@H](O)CC[C@]4(C)[C@@H]3CC[C@]12C,.,.,.,.,.,7.3%
CCOc1ccc(Nc2nc3ccccc3c(=O)s2)cc1,14.7%,i,3.98µM*,?,-3.9%,9.7%
SMILES,HepG2 tox,S2 tox,RORgamma inh,Gal4-VP16 FLuc,TGFb SMAD3 inh,ATXN2 expr inh
CC(=O)O[C@H]1C2=CO[C@H](C)[C@H]3[C@H]4C5=C([C@H](O)[C@H]6O[C@@H]6C5=O)[C@H](O[C@H]4C)[C@@]23C(=O)[C@H]2O[C@@H]21,.,.,?,-4.1%[10 µM],.,.
CC1(C)S[C@@H]2[C@H](NC(=O)C(N)c3ccccc3)C(=O)N2[C@H]1C(=O)OC1OC(=O)c2ccccc21 (some centres undefined),.,i,.,.,.,.
COC(=O)CCC(=O)NNC(=O)CCCOc1ccc(Cl)cc1Cl,-5.4%,i,11.7%,?,-17.5%,-3.8%
COCCn1c(=O)c(-c2ccc(Cl)cc2)nc2cnc(OCc3ccccc3)nc21,.,.,-21.0%,2.5%,.,.
CCOC(=O)c1c(C)[nH]c(C(=O)N/N=C/c2ccc(OC)c(OC)c2)c1C,-3.7%,i,-34.3%,-7.4%,7.8%,.
Cc1c(CCC(=O)O)c(=O)oc2cc(OCc3ccccc3Br)ccc12,6.9%,i,-40.0%,3.16µM*,2.6%,.
COCCCNS(=O)(=O)c1ccc(N2CCCCS2(=O)=O)cc1,0.4%,i,.,.,-18.7%,-6.4%
Cc1cc(C)cc(NC(=S)N2CCC(c3nc4ccccc4s3)CC2)c1,-19.3%,i,4.47µM*,11.2µM*,?,-17.2%
O=C(N=Nc1c(O)n(C2OC(=O)c3ccccc32)c2ccccc12)c1ccc(O)cc1 (centres undefined),12.4%,i,2.82µM*,2.82µM*,9.8%,16.7%
CCOC(=O)CSc1nc2ccccc2c(=O)n1Cc1ccco1,-1.6%,i,5.4%,-0.5%,-17.3%,-10.8%
CN(c1cccc(NC(=O)CN(c2ccc(C34CC5CC(CC(C5)C3)C4)cc2)S(C)(=O)=O)c1)S(C)(=O)=O,-30.7%,?,?,2.5%,11.2µM*,?
N#C/C(=C\c1ccccc1[N+](=O)[O-])C(=O)NC1CCCCC1,-2.3%,i,?,8.91µM*,-7.2%,-3.5%
COc1ccc(CCNC(=O)CSc2nc3scc(-c4ccccc4)c3c(=O)[nH]2)cc1,-33.8%,i,.,.,12.6µM*,-15.8%
Cc1ccc(C(=O)NC(=S)Nc2ccc(-c3cc4ccccc4oc3=O)cc2)c(C)c1,0.6%,i,0.8%,-7.9%,-8.2%,?
Cc1ccc(-n2nc3c(N4CCC(C(=O)NCc5cccc(F)c5)CC4)nnc(C)c3c2C)cc1,-95.4%,?,-16.1%,?,15.8µM*,.
Cc1c(Cl)cccc1NC(=S)NN1CCOCC1,-11.2%,?,10µM*,?,1.6%,0.9%
COc1cc(C)ccc1OCCCn1c(-c2ccc(Cl)cc2)nc2ccccc2c1=O,6.7%,i,.,.,-3.9%,8.1%
